SW480 rereplic: induces DNA re-replication in SW480 colon adenocarcinoma cells; SW480 DNA re-replication, Hoechst DNA content imaging, 48 h; actives 1.8% (n = 340,000); Potency, µM (titrated, usually from 46.1 µM), inactives show at the highest dose re-replication activation, usual class: activators; further: % of control where 0% means no effect; nearly all actives have a fitted effect of over 55% in size
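Treated cells incubate 48 hr (37 C, 5% CO2), are stained 40 min with Hoechst, and nuclear fluorescence is enumerated; a rise in nuclei with high DNA signal marks re-replication.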
MCF10A rereplic: DNA re-replication induction in MCF 10a cells | MCF 10A DNA re-replication, Hoechst nuclear intensity, 48 h | actives 2.9% (n = 350,000) | Potency, µM (titrated, usually from 46.1 µM), for the others: at the highest dose activity, positive = re-replication, hits mostly activators; further: % of control where 0% means no effect; nearly all actives have a fitted effect of over 50% in size
A-T KAP1 phos: candidate therapy for ataxia-telangiectasia; Potency, µM (titrated, usually from 57.5 µM), for the others: at the highest dose activation, most hits filed as activators; actives 0.19% (n = 320,000); F2112 A-T fibroblasts, KAP-1 phosphorylation AlphaLISA; neocarzinostatin DNA damage 30 min before lysis; further: % of control where 0% means no effect; nearly all actives have a fitted effect of over 45% in size
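hTERT-immortalized A-T patient fibroblasts (F2112), 500 cells/well in OPTI-MEM, 1% FBS, got compounds for 60 min, then NCS for 30 min at 37C. Lysates were then assayed for phospho-KAP-1 by AlphaLISA (anti-pKAP1 donor, anti-KAP1 acceptor beads), 6 hr at 25C.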
ELG1 DNA repair: ELG1-dependent DNA repair inhibition | HEK293T ELG1-luciferase reporter, luminescence, 16 h; DNA damage induced by 5-fluorouridine | Potency, µM (doses to about 46.1 µM), for the others: at the highest dose activity change, negative = inhibition, usual class: inhibitors | actives 2.3% (n = 330,000) | AID 504467; further: on the % scale 0 is the no-effect control and ±100 the full control effect; nearly all actives have a fitted effect of over 55% in size
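Cells (2,000 per well) received 5-fluorouridine plus test compound or DMSO and were incubated 16 hr at 37 °C, 5% CO2. Luciferase activity was read by luminescence 30 min after ONE-Glo addition; signal suppression marked inhibition of damage-induced ELG1 function.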
p53 reactivator: mutant p53 re-activation in reporter cells; H1299 p53-A138V BP100-luciferase reporter, luminescence, 24 h; Potency, µM (series often up to 92.2 µM), inactives show top-dose activity change, positive = activation, most hits filed as activators; actives 0.063% (n = 320,000); further: % of control where 0% means no effect; nearly all actives have a fitted effect of over 45% in size
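H1299 (p53-null), stable ts p53-A138V + BP100-Luc; 1000 cells/well, Opti-MEM/10% FBS; cpd 4 pt, 1:5; 24 h, 37 deg C, 5% CO2; detection reagent 10 min RT; luminescence.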
ELG1 genotox: genotoxicity induction in ELG1-luciferase HEK293T cells; HEK293T ELG1-luciferase reporter, luminescence, 16 h; Potency, µM (series often up to 46 µM), inactives show at the top dose activity change, positive = activation, actives largely listed as activators; actives 1.3% (n = 330,000); further: % of control where 0% means no effect; nearly all actives have a fitted effect of over 60% in size
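Genotoxic stress is detected as increased luminescence from luciferase-tagged ELG1 in HEK293T cells, measured with ONE-Glo after a 16 hr treatment at 37 °C.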
An asterisk follows results filed as active; ? = inconclusive; / = not tested or not shown; [ ] = another dose, or the depositor's remark. A selection: hits, their analogues and other compounds. The true share with any hit is near 7.1%. The call rests on the fitted dose curve; in most records, active means well fitted curve in the direction sought with a large enough effect; inconclusive means small, poorly fitted or top-dose-only effect, or another doubt; inactive means no such curve, though single readings can be large; an effect the other way counts as inactive or inconclusive. Potency means the concentration at half of the fitted maximal effect.

SMILES	SW480 rereplic	MCF10A rereplic	A-T KAP1 phos	ELG1 DNA repair	p53 reactivator	ELG1 genotox
O=C(NC(NC(=S)Nc1c(Cl)cc(Cl)cc1Cl)C(Cl)(Cl)Cl)OCc1ccccc1 (configuration not stated)	?	13µM*	9%	-19%	3%	-1%
Cc1ccccc1N(Cc1cc(=O)[nH]c2ccccc12)C(=O)CCl	/	/	11%	10µM*	-13%	-8%
CCCCNC(=S)N=Nc1c(O)n(Cc2ccccc2)c2ccccc12	7%	?	-8%	-2%	2%	3%
COc1cc(-c2nnc(CSc3nnc(Nc4ccc(C(C)C)cc4)s3)o2)cc(OC)c1OC	28%	15µM*	2%	6.5µM*	18%	0%
CC(C)c1ccc(NC(=S)NCCc2c[nH]c3ccccc23)cc1	38%	15µM*	-8%	-21%	?	0%
CCNc1nc(Oc2ccc(Cl)cc2Cl)cc(C(F)(F)F)n1	-6%	?	32µM*	8%	4%	-3%
CCCc1nnc(NC(=O)C2CC(=O)N(C3CCCC3)C2)s1 (configuration not stated)	29%	-1%	-6%	6%	4%	0%
CCOC(=O)c1csc(NC(=O)CN2CCOCC2)n1	29%	-2%	-1%	?	-3%	0%
COC(=O)c1cccc(Nc2nc(-c3ccncc3)nc3ccccc23)c1	26%	8%	-5%	?	11%	-9%
CCc1ccc(NC(=O)CSc2nc3ccccc3nc2N2CCCCC2)cc1	2%	10µM*	-8%	?	26%	20%
COc1ccc(OC)c(/C=C/c2[nH]c(=O)[nH]c(=O)c2[N+](=O)[O-])c1	2%	5.2µM*	-11%	6%	22%	0%
O=C(CN1C(=O)NC(Cc2c[nH]c3ccccc23)C1=O)Nc1ccc(Br)cc1F (configuration not stated)	-8%	-4%	5%	-3%	7%	1%
Cc1c(NC(=O)c2ccc(NC(=O)C3CC3)cc2)cccc1C(=O)O	-9%	1%	5%	-14%	-25%	-2%
O=C1NN=C(c2ccc(Cl)cc2)CC1c1cccc(Cl)c1 (configuration not stated)	-5%	11%	2%	?	-21%	-1%
CCc1nc2ccccc2c(C(=O)OCc2nnc(-c3ccccc3)o2)c1C	-4%	-10%	8%	21µM*	-2%	-5%
CCOC(=O)c1ccccc1NC(=O)COC(=O)C(CC(C)C)NC(N)=O (configuration not stated)	1%	0.92µM*	-3%	0%	2%	0%
Cc1c(/N=C(\[O-])Nc2ccc(Br)cc2)sn[n+]1C	?	-4%	3%	?	5%	0.37µM*
CN(C)S(=O)(=O)c1cccc(NC(=O)c2cccc(S(=O)(=O)N3CCc4ccccc43)c2)c1	1%	2%	8%	16µM*	-8%	-4%
COc1cc(NC(=O)CN2CCN(Cc3ccc4c(c3)OCO4)CC2)cc(OC)c1	-2%	7%	5%	23µM*	0%	-2%
COc1ccccc1Nc1nnc(SCc2nnc(-c3cc(OC)c(OC)c(OC)c3)o2)s1	?	21µM*	6%	6.5µM*	3%	-1%
O=C(N/N=C/c1c(Cl)cccc1Cl)c1ccc(F)cc1	-2%	-15%	-6%	26%	20%	10%
COc1ccc(S(=O)(=O)Nc2c(O)ccc3ccccc23)cc1OC	4%[9.22 µM]	16µM*	/	/	/	/
NS(=O)(=O)c1cccc(NC(=O)COC(=O)CCc2ccccc2)c1	-5%	-30%	-10%	2%	1%	0%
COc1ccc(NC(=O)C2CCCN(S(=O)(=O)c3c(C)[nH]c(=O)[nH]c3=O)C2)cc1OC (configuration not stated)	-2%	-7%	-4%	9%	-5%	0%
FC(F)(F)c1cnc2c(c1)[nH]c(=S)n2-c1ccc(Cl)cc1	-4%	?	0%	16µM*	-2%	-14%
SMILES	SW480 rereplic	MCF10A rereplic	A-T KAP1 phos	ELG1 DNA repair	p53 reactivator	ELG1 genotox
Cc1cc(C)cc(N(CCC(=O)Nc2nnc(C3CC3)s2)S(=O)(=O)c2ccc(Cl)cc2)c1	23µM*	?	7%	?	8%	-2%
COc1ccc(NC(=O)C(=O)c2cn(CC(=O)N3CCCC3)c3ccccc23)cc1	0.46µM*	?	-4%	?	13%	?
COc1ccc(OCC(=O)Nc2sc3c(c2C(=O)NCC2CCCO2)CCC3)cc1 (configuration not stated)	-1%	18%	12%	16µM*	0%	0%
Fc1ccc(-c2nnn3c2nc(NCc2ccccc2)c2ccccc23)cc1	?	?	17%	0%	-2%	0%
Cc1cccc(NC(=O)/C=C/c2ccc([N+](=O)[O-])s2)c1	6.5µM*	2.3µM*	0%	?	-17%	?
O=C(NCCc1ccccc1)c1nc2nc(-c3cccs3)cc(C(F)(F)F)n2n1	6%	?	-3%	?	28%	-8%
NS(=O)(=O)c1ccc(Oc2ccc(S(N)(=O)=O)cc2)cc1	-4%	-24%	1%	-9%	-4%	-2%
Cc1ccccc1-c1cc(C(=O)NCc2cccc(Br)c2)n(CC2CC(c3cccnc3)=NO2)n1 (configuration not stated)	1%	?	24%	?	-6%	-7%
C/C(=N/NC(=O)CNC(=O)CCc1ccccc1)c1ccc(Cl)c(Cl)c1	-5%	-4%	-4%	0%	1%	0%
COc1cc(/C=C/C(=O)c2ccc3c(c2)OCO3)cc(Cl)c1O	?	9.2µM*	0%	-11%	14%	-2%
C=C(NCc1ccccc1)c1ccccc1O	-3%	-6%	/	/	/	/
Brc1ccc2c(c1)OCCOCCOc1cc(Br)ccc1OCCOCCOCCO2	?	?	4%	21µM*	-16%	-51%
COc1cc(CNc2ccccc2)c([N+](=O)[O-])cc1OC	-5%	9%	-4%	-28%	11%	-1%
CS(=O)(=O)N1CCN(C(=O)c2cc(-c3cccs3)nc3ccccc23)CC1	0%	-2%	5%	16µM*	1%	-1%
O=C(Cc1ccc(NC(=O)C2CCN(C(=O)C3CC3)CC2)cc1)Nc1cccc(C(=O)N2CCCCC2)c1	0%[9.22 µM]	19%	/	/	/	/
